# Laboratory results as given in PubChem BioAssay (Tox21).
# Inconclusive results are not listed. Calls of active or inactive are those of the source. The call rests on the fitted dose curve; in most records, active means well fitted activation curve with a large enough effect in the signal ratio in the repeat runs (not every such curve was filed as active); inconclusive means weak or mixed curves; inactive means flat fitted curve, though single readings scatter; the % refers to the signal ratio.
# Assay: qHTS assay to identify small molecule agonists of the hypoxia (HIF-1) signaling pathway (AID 1224846)
# Conditions: HRE-bla ME-180 cells, beta-lactamase ratio, 17 h; series mostly up to 76.8 µM; activation: at the top concentration
# Summary of the method: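 Reporter induction in HRE-bla ME-180 cells is taken as agonism: cells sit 5 hrs after plating, receive compounds or DMSO only, incubate 17 hrs at 37C under 5% CO2, and are loaded with CCF4-AM for beta-lactamase FRET measurement.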
# On the % scale 0 is the no-effect control and ±100 the full control effect.
row,Compound,activation
1,CC(=O)Nc1ccc(C)cc1,0.481% (inactive)
2,C[CH2][Ge]([Cl])([CH2]C)[CH2]C,-0.712% (inactive)
3,Oc1ccccc1Cc1ccccc1O,0.753% (inactive)
4,CCCCCN(CCCOC)C(=O)C(CCC(=O)O)NC(=O)c1ccc(Cl)c(Cl)c1 (stereo unspecified),-1.11% [at 35.5 µM] (inactive)
5,NS(=O)(=O)c1ccccc1OC(F)(F)F,-1.42% (inactive)
6,CC(=O)OCCCc1ccccc1,-0.125% (inactive)
7,CCC(C)(C)C1CCC(=O)CC1,0.403% (inactive)
8,Cc1ccccc1C,-0.506% (inactive)
9,O=C(O)c1ccc(OCCN2CCCCC2)cc1,-1.17% [at 35.5 µM] (inactive)
10,C=CCOc1c(Br)cc(Br)cc1Br,-0.825% (inactive)
11,CCCCCCCCOC(C)=O,-0.0053% (inactive)
12,CC(C)COC(=O)COc1ccc(Cl)cc1Cl,-0.114% (inactive)
13,CCCCC(C)C(=O)O (stereo unspecified),-0.716% (inactive)
14,CCCCCCCCCCCCCCCCI,0.543% [at 15.8 µM] (inactive)
15,O=c1[nH]c(=O)c2ccccc2o1,-1.37% [at 35.5 µM] (inactive)
16,CNCc1ccccc1,3.44% [at 35.5 µM] (inactive)
17,O=C(COCCOCCOCC(=O)Nc1c(I)cc(I)c(C(=O)O)c1I)Nc1c(I)cc(I)c(C(=O)O)c1I,-0.497% [at 35.5 µM] (inactive)
18,C=CCOc1c(Br)cc(C(C)(C)c2cc(Br)c(OCC=C)c(Br)c2)cc1Br,1.77% [at 35.5 µM] (inactive)
19,O=C(O)/C=C/c1ccccc1,-0.295% (inactive)
20,CCCOC(=O)CCCCC(=O)OCCC,-0.313% (inactive)
21,CN(C)CCOCCN(C)CCO,-1.23% (inactive)
22,CC(C)SCc1ccco1,-0.458% [at 35.5 µM] (inactive)
23,CCNC(=O)NCCCOc1cccc(CN2CCCCC2)c1,2.6% [at 35.5 µM] (inactive)
24,COc1cc(C=O)ccc1OC(=O)C(C)C,-0.646% (inactive)
25,CCCCCCCCCCCCCCCCCCN(C)C,-0.233% [at 35.5 µM] (inactive)
26,COc1cccc2sc(N)nc12,0.161% (inactive)
